According to the supplement of paper PMC11732987, “Enantioselective OTUD7B fragment discovery through chemoproteomics screening and high-throughput optimisation” (Communications Chemistry, 2025):

Tests used:
Assay in all cases: log2 ratio of Biotin-Ahx-Ub-VS probe labelling (fragment/DMSO); higher = less target engagement (more negative = stronger competition), active = hit call of the paper (q ≤ 0.05, log2 ratio ≤ -1)
Settings in all cases: compound concentration: 200 uM; treatment time: 3 h
OTUD6B = molecular target: T1, OTUD6B (UniProt Q8N6M0)
T1 sequence (whole entry): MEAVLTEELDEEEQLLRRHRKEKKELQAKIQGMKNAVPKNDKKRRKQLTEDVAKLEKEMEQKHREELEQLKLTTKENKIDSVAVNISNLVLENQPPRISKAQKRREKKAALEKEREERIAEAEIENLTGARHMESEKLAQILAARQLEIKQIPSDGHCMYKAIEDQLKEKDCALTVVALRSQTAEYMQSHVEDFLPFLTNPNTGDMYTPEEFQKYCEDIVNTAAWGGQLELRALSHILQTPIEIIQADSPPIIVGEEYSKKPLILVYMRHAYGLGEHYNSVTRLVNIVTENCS
Outline: (§1)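 HEK293T lysate (495 µg per sample, in Tris/CHAPS/IGEPAL buffer with protease inhibitors) was treated in triplicate with fragment at 200 µM or with DMSO for 3 h. It was then treated with Biotin-Ahx-Ub-VS (0.5 µM final) for 1 h. Labelled DUBs were NeutrAvidin-enriched, digested with LysC and trypsin, and run by diaPASEF LC-MS/MS. Spectronaut label-free quantities were global-median-normalised. Values are average log2 ratios fragment/DMSO by unpaired t-test, using proteins with ≥2 unique peptides.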

OTUD7B = molecular target: T2, OTUD7B (UniProt Q6GQQ9)
T2 sequence (whole entry): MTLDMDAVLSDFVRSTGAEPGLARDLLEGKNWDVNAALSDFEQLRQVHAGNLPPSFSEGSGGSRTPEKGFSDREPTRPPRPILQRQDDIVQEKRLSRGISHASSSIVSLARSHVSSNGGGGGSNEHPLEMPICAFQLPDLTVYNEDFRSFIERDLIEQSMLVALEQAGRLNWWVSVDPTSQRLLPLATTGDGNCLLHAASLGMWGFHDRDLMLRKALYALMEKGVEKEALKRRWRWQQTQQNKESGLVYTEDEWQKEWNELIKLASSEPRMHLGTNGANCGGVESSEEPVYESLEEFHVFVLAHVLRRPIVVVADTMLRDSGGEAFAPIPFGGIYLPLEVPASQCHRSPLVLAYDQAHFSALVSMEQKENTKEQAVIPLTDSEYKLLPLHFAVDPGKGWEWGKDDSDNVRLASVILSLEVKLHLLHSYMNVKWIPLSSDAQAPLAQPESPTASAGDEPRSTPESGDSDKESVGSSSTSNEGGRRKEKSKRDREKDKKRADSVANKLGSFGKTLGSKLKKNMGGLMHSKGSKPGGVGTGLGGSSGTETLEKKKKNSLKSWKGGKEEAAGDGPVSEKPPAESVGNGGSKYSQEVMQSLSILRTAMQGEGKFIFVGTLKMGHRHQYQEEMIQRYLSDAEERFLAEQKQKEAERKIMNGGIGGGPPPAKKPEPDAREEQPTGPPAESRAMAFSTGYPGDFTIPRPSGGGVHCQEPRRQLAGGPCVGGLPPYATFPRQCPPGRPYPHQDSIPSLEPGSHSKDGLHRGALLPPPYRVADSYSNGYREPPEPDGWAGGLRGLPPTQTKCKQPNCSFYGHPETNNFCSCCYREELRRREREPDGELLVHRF
Outline: as §1

PRPF8 = PRPF8 (UniProt Q6P2Q9)
Outline: as §1

PSMD7 = molecular target: T3, PSMD7 (UniProt P51665)
T3 sequence (whole entry): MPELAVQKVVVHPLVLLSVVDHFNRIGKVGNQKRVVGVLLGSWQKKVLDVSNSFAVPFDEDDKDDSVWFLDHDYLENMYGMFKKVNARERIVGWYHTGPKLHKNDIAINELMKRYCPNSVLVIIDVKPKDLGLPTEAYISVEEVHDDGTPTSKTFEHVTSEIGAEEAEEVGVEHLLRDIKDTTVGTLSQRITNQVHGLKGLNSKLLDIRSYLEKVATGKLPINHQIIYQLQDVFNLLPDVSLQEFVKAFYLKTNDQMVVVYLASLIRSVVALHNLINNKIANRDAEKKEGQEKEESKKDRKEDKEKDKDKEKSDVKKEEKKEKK
Outline: as §1

UCHL1 = UCHL1 (UniProt P09936)
Outline: as §1

UCHL3 = molecular target: T4, UCHL3 (UniProt P15374)
T4 sequence (whole entry): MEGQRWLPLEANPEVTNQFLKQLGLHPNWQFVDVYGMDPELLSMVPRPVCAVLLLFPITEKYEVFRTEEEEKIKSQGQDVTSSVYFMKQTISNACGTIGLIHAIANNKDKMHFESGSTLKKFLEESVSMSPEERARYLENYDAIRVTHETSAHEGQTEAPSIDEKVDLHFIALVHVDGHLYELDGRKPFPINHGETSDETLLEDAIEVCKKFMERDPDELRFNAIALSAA
Outline: as §1

UCHL5 = molecular target: T5, UCHL5 (UniProt Q9Y5K5)
T5 sequence (whole entry): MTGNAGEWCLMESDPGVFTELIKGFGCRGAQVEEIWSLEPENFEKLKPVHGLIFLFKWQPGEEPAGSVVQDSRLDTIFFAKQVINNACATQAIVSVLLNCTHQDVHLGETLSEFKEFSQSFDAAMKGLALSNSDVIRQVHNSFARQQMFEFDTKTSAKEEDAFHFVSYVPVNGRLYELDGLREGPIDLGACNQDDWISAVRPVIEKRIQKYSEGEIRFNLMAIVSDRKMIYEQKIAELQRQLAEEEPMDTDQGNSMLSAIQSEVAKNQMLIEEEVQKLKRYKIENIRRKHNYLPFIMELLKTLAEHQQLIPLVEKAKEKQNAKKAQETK
Outline: as §1

USP10 = USP10 (UniProt Q14694)
Outline: as §1

USP15 = molecular target: T6, USP15 (UniProt Q9Y4E8)
T6 sequence (whole entry): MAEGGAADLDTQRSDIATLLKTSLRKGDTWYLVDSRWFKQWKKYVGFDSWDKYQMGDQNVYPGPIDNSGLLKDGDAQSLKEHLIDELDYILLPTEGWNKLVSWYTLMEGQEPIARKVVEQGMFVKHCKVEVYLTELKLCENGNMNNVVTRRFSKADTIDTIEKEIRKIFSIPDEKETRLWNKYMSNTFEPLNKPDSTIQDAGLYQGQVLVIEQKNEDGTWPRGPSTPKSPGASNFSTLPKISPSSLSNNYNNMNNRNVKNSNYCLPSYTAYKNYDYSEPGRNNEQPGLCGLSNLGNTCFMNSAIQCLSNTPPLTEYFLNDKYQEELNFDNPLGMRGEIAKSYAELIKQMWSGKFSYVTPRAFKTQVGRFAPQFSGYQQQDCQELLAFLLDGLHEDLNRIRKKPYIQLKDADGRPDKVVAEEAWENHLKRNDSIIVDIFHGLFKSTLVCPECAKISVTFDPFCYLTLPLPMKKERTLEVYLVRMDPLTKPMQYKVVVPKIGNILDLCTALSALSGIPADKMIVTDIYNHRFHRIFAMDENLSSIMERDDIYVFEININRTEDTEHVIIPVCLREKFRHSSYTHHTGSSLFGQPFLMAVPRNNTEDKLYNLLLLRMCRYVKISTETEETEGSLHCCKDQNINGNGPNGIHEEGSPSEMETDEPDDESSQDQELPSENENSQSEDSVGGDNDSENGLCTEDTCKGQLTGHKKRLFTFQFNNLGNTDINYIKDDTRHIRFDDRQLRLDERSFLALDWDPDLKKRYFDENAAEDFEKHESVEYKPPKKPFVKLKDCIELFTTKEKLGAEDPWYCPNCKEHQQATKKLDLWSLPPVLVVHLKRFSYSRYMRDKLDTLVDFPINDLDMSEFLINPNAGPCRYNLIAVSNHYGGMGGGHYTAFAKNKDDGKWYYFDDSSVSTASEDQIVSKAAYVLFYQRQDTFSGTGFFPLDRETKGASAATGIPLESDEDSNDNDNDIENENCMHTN
Outline: as §1

USP16 = USP16 (UniProt Q9Y5T5)
Outline: as §1

Measured: log2 ratio of Biotin-Ahx-Ub-VS probe labelling

Sequence of USP10 (Q14694 whole entry): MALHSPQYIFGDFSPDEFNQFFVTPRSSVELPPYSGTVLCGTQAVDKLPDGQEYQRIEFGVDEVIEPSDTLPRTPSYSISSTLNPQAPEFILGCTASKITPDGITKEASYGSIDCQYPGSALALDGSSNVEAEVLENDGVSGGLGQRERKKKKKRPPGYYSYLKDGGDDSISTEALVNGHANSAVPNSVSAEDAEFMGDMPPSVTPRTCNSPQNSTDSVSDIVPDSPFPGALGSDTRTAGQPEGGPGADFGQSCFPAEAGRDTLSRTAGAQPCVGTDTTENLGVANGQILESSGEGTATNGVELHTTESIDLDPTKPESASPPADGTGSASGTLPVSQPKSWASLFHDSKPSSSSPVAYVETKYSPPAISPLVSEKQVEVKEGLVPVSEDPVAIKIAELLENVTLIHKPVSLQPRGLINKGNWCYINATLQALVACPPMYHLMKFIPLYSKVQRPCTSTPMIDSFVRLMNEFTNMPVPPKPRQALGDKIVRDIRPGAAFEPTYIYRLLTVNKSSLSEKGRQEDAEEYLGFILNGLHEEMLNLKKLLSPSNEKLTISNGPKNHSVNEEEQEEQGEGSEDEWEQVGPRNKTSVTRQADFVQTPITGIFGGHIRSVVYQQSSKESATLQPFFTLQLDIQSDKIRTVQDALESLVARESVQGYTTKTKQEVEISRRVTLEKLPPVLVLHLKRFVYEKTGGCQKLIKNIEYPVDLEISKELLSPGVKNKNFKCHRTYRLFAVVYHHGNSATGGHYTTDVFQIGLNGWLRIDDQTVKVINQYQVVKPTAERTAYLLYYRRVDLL
Sequence of USP16 (Q9Y5T5 whole entry, looked up): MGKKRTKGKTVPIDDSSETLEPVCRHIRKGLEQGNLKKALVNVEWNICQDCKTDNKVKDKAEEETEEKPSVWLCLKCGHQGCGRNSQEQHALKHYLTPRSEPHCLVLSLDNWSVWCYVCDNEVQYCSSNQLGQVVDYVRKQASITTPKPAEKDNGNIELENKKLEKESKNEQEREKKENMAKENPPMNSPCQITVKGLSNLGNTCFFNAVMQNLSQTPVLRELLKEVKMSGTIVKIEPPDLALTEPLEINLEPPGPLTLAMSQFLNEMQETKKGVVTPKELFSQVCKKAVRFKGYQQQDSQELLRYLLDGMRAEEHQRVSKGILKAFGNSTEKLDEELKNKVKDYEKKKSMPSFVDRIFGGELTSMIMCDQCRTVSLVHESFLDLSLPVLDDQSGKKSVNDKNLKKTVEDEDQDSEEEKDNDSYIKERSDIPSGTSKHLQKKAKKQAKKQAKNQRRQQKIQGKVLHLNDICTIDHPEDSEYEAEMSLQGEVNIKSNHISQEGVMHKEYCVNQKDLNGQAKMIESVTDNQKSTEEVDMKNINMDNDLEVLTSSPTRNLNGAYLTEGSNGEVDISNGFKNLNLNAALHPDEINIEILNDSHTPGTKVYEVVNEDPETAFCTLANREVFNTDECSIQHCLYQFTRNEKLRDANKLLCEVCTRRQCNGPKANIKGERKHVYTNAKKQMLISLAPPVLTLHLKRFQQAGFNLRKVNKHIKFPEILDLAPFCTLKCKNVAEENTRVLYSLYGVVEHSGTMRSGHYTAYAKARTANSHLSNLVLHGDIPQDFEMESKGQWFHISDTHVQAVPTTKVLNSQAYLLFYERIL
Sequence of UCHL1 (P09936 whole entry, looked up): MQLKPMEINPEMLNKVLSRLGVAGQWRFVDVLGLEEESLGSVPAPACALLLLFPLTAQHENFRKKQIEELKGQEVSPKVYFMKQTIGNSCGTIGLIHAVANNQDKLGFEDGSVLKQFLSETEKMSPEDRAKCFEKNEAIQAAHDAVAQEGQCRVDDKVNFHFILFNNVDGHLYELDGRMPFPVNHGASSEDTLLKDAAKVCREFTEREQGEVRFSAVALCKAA

O=C(CCl)NC1CCC(C(F)(F)F)CC1 (stereo not given)
active: UCHL1 -1.31
inactive: OTUD6B -0.153 | OTUD7B -0.576 | PRPF8 0.103 | PSMD7 -0.258 | UCHL3 0.327 | UCHL5 -0.0657 | USP10 -0.141 | USP15 -0.158 | USP16 -0.000805
